{
  "source": "patent US20210230599",
  "about": "“STEM-LOOP COMPOSITIONS AND METHODS FOR INHIBITING INTERLEUKIN-8” (VITRISA THERAPEUTICS, INC., published 2021)",
  "data": [
    {"molecular_target": "Interleukin-8 (IL8, CXCL8), C-terminal His-tagged (Homo sapiens, UniProt P10145 SEQ:1-72)", "test": "competition; competition TR-FRET; Aptamer 116 variant", "details": "tags: C-terminal His (Sino Biological); stem-loop; ssRNA; 2'-F G except 2'-OMe G at X (CGGU-GGGA-AACGU-GAGAU-GGXUU-GCCG); 2'-OMe A,C,U; 5' C6NH2; 3' idT", "source_text": "(§1) 2′OMe modifications may impart higher duplex stability, increased metabolic stability in serum and vitreous, and may have greater coupling efficiency during synthesis compared to 2′F-containing nucleotides. The use of these nucleotides may also avoid the potential loss of the 2′F group during production, which can happen during deprotection steps and exposure to heat. To probe the effect of 2′F-G to 2′OMe-G substitution on target binding, variants of Aptamer 116 and 212 were synthesized where 2′F-G was selectively substituted with 2′OMe-G (Table 49) and assayed for activity by competition TR-FRET using ALEXA FLUOR® 647-labeled parent Aptamer 212. 2′OMe-G replacements were well tolerated in all positions of stem S1 (Aptamers 242-248).", "values": [
      {"sequence": "CGGUGGGAAACGUGAGAUGGGUUGCCG [listing 1 of 4 here]", "binding signal": "> 10 fold worse than Aptamer 212"}
    ]},
    {"molecular_target": "Interleukin-8 (IL8, CXCL8), C-terminal His-tagged (Homo sapiens, UniProt P10145 SEQ:1-72)", "test": "competition; competition TR-FRET; Aptamer 116 variant", "details": "tags: C-terminal His (Sino Biological); stem-loop; ssRNA; 2'-F G except 2'-OMe G at X (CGGU-GGGA-AACGU-GAGAU-GXGUU-GCCG); 2'-OMe A,C,U; 5' C6NH2; 3' idT", "source_text": "as §1", "values": [
      {"sequence": "CGGUGGGAAACGUGAGAUGGGUUGCCG [listing 2 of 4 here]", "binding signal": "> 10 fold worse than Aptamer 212"}
    ]},
    {"molecular_target": "Interleukin-8 (IL8, CXCL8), C-terminal His-tagged (Homo sapiens, UniProt P10145 SEQ:1-72)", "test": "competition; competition TR-FRET; Aptamer 116 variant", "details": "tags: C-terminal His (Sino Biological); stem-loop; ssRNA; 2'-F G except 2'-OMe G at X (CGGU-GGGA-AACGU-GAGAU-XGGUU-GCCG); 2'-OMe A,C,U; 5' C6NH2; 3' idT", "source_text": "as §1", "values": [
      {"sequence": "CGGUGGGAAACGUGAGAUGGGUUGCCG [listing 3 of 4 here]", "binding signal": "> 10 fold worse than Aptamer 212"}
    ]},
    {"molecular_target": "Interleukin-8 (IL8, CXCL8), C-terminal His-tagged (Homo sapiens, UniProt P10145 SEQ:1-72)", "test": "competition; competition TR-FRET; Aptamer 116 variant", "details": "tags: C-terminal His (Sino Biological); stem-loop; ssRNA; 2'-F G except 2'-OMe G at X (CGGU-GGGA-AACXU-GAGAU-GGGUU-GCCG); 2'-OMe A,C,U; 5' C6NH2; 3' idT", "source_text": "as §1", "values": [
      {"sequence": "CGGUGGGAAACGUGAGAUGGGUUGCCG [listing 4 of 4 here]", "binding signal": "> 10 fold worse than Aptamer 212"}
    ]}
  ]
}
